Reference: the supplement of paper PMC7156485
Several values for one entry are separate records, joined by “and”; a condition that tells them apart may be missing. Equal entries are not always repeated. ± gives the standard deviation of the averaged measurements.

Key:
Conditions in all cases: concentration: 10 µM; 24 h
HCC1569 [1] = assay: cell number relative to DMSO (% of DMSO); higher = more cells (less growth inhibition / toxicity)
In short: (§1)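 H1.0 nuclear intensity or cell number is stated as percent of the plate control, based on the median of replicates, and HCC1569 values were smoothed for positional effects. These came from HCC1569 and TDF cells treated with compounds at 10 µM for 24 h at 37 °C in triplicate, then fixed in 3.7% formaldehyde and stained with a rabbit anti-H1.0 antibody, an AlexaFluor 647 secondary and DAPI.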

TDF [2] = assay: as above
In short: as §1

TDF [3] = assay: H1.0 immunofluorescence intensity relative to DMSO (% of DMSO); higher = stronger H1.0 induction, active = 120 or more
In short: as §1

HCC1569 [4] = assay: H1.0 immunofluorescence intensity relative to DMSO (% of DMSO); higher = stronger H1.0 induction, active = 140 or more
In short: as §1
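Throughout, for H1.0 immunofluorescence intensity relative to DMSO: TDF is a line of transformed human dermal fibroblasts of mesenchymal origin.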
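Throughout, for cell number relative to DMSO: TDF denotes transformed human dermal fibroblasts of mesenchymal origin.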

| SMILES | cell number (HCC1569 [1]) | cell number (TDF [2]) | H1.0 immunofluorescence intensity (TDF [3]) | H1.0 immunofluorescence intensity (HCC1569 [4]) |
| --- | --- | --- | --- | --- |
| CCn1c(=O)[nH]c2cc(Cl)c(Cl)cc21 | 99.9 | 94.4 | 99.5 (inactive) | 95.7 (inactive) |
| Cc1cnc(-c2cnc(NCCNc3ccc(C#N)cn3)nc2-c2ccc(Cl)cc2Cl)[nH]1 | 70.4 | 74.4 | 114 (inactive) | 112 (inactive) |
| CC1(COc2ccc(CC3SC(=O)NC3=O)cc2)CCCCC1 (centres undefined) [Ciglitizone] | 102 | 105 | 96.5 (inactive) | 90.5 (inactive) |
| Nc1nc(Cl)nc2c1ncn2C1OC(COP(=O)([O-])OP(=O)([O-])OP(=O)([O-])[O-])C(O)C1O.[Na+].[Na+].[Na+].[Na+] (centres undefined) [2-Chloroadenosine triphosphate tetrasodium] | 102 | 99 | 89.5 (inactive) | 83.9 (inactive) |
| CC#N.Nc1nc(Nc2ccc(S(N)(=O)=O)cc2)nn1C(=O)c1c(F)cccc1F [Aurora Kinase/Cdk Inhibitor] | 62 | 39.5 | 98.1 (inactive) | 83.7 (inactive) |
| CC(CCC(=O)NCCS(=O)(=O)O)C1CCC2C3C(O)CC4CC(O)CCC4(C)C3CC(O)C12C (centres undefined) [Taurocholic acid] | 101 | 104 | 97.8 (inactive) | 111 (inactive) |
| CCCCCCCCCCCCCC=CC(O)C(CO)NCCCCCCCC (centres undefined) [C8 Ceramine] | 105 | 97 | 95.1 (inactive) | 121 (inactive) |
| CN=C(NC#N)NCCSCc1nc[nH]c1C [Cimetidine] | 102 ± 1.8 | 100 ± 12 | 102 (inactive) | 92.1 (inactive) |
| CCCCCC(O)C=CC1C2CC(CO2)C1CC=CCCCC(=O)O (centres undefined) | 102 | 107 | 93.7 (inactive) | 99.9 (inactive) |
| CCCCCCCCCCCCCCCCCCc1ccc(C(=O)/C=C/C(=O)O)cc1 [(2E)-4-(4-octadecylphenyl)-4-oxo-2-butenoic acid] | 100 | 105 | 97.6 (inactive) | 107 (inactive) |
| COc1cc2c(cc1CC=C(C)C)C(=O)CC(c1ccc(O)cc1)O2 (centres undefined) [Bavachinin A] | 103 | 104 | 99.5 (inactive) | 96.7 (inactive) |
| CCCCCC(=O)C=CC=CCCCCCCCC(=O)O [13-Ketooctadecadienoioc acid] | 99.9 | 97.6 | 95.9 (inactive) | 103 (inactive) |
| Fc1ccc(C2CCNCC2COc2ccc3c(c2)OCO3)cc1 (centres undefined) [Paroxetine] | 97.7 | 99.3 | 99.1 (inactive) | 114 (inactive) |
| CC(N)(Cc1ccc(O)c(O)c1)C(=O)O (racemic) | 101 | 101 | 90.9 (inactive) | 98.2 (inactive) |
| O=C(C=Cc1ccc(O)c(O)c1)OCCc1ccccc1 [Caffeic acid phenethyl ester] | 69.1 | 81 | 94.7 (inactive) | 108 (inactive) |
| Oc1ccc(-c2c(-c3ccccc3)nn3c(C(F)(F)F)cc(C(F)(F)F)nc23)cc1 | 67.9 | 12.4 | 154 (active) | 143 (active) |
| CC(=O)N1CCN(c2ccc(OCC3COC(Cn4ccnc4)(c4ccc(Cl)cc4Cl)O3)cc2)CC1 (centres undefined) [Ketoconazole] | 85.7 ± 11 | 97.3 ± 15 | 101 (inactive) | 118 (inactive) |
| CCCCCCCCC=CCCCCCCCC(=O)O [9(Z)-Octadecenoic acid] | 104 | 97.1 | 97.5 (inactive) | 103 (inactive) |
| CC1OC(OC2C(O)CC(OC3C(O)CC(OC4CCC5(C)C(CCC6C5CCC5(C)C(C7=CC(=O)OC7)CCC65O)C4)OC3C)OC2C)CC(O)C1O (centres undefined) [Digitoxin] | 58.4 | 48.4 | 127 (active) | 121 (inactive) |
| CN(C)S(=O)(=O)c1ccc2c(c1)C(=Cc1cc3c([nH]1)CCCC3)C(=O)N2 | 72.9 | 48 | 97.5 (inactive) | 184 (active) |
| O=C(O)c1ccc(O)c(O)c1 [Protocatechuic acid] | 100 | 106 | 91.4 (inactive) | 91.3 (inactive) |
| CCCCCC(O)C=CC=CCC=CCCCC(=O)O (centres undefined) | 100 | 90.9 | 97 (inactive) | 97.1 (inactive) |
| CCCCCC=CCC=CCCCCCCCC(=O)O [Linoleic acid] | 102 | 101 | 105 (inactive) | 99.3 (inactive) |
| CC(CN1c2ccccc2Sc2ccccc21)N(C)C.Cl (centres undefined) [Promethazine.HCl] | 104 | 101 | 96.1 (inactive) | 121 (inactive) |
| CC1CNc2c(cccc2S(=O)(=O)N[C@@H](CCCN=C(N)N)C(=O)N2CC[C@@H](C)C[C@@H]2C(=O)O)C1.O (some centres undefined) | 102 | 104 | 89.5 (inactive) | 105 (inactive) |
| CCC(=O)OC(OP(=O)(CCCCc1ccccc1)CC(=O)N1CC(C2CCCCC2)CC1C(=O)O)C(C)C (centres undefined) [Fosinopril] | 99.8 | 86 | 96 (inactive) | 101 (inactive) |

| SMILES | cell number (HCC1569 [1]) | cell number (TDF [2]) | H1.0 immunofluorescence intensity (TDF [3]) | H1.0 immunofluorescence intensity (HCC1569 [4]) |
| --- | --- | --- | --- | --- |
| C=C1CCC(O)CC1=CC=C1CCCC2(C)C1CCC2C(C)CCCC(C)(C)O (centres undefined) [Calcifediol] | 97.4 | 104 | 99.9 (inactive) | 120 (inactive) |
| CC[N+](C)(C)c1cccc(O)c1.[Cl-] [Edrophonium chloride] | 102 | 113 | 96.1 (inactive) | 95.7 (inactive) |
| CCC12CCCN3CCc4c(n(c5ccccc45)C(O)(C(=O)OC)C1)C32 (centres undefined) [Vincamine] | 101 | 95.8 | 102 (inactive) | 86.2 (inactive) |
| O=C(O)c1ccc(-c2c[nH]c3ncc(-c4ccccc4)cc23)cc1C1CCCC1 | 71.1 and 70.9 | 69.4 and 71.3 | 95.6 (inactive) and 106 (inactive) | 152 (active) and 146 (active) |
| COc1cccc(OC)c1OCCNCC1CSc2ccccc2O1.Cl (centres undefined) [Benoxathian hydrochloride] | 91.4 | 108 | 91.8 (inactive) | 92 (inactive) |
| CCC(=C(c1ccccc1)c1ccc(OCCN(C)C)cc1)c1ccccc1 [Tamoxifen] | 103 | 99.1 | 97.7 (inactive) | 114 (inactive) |
| CNC1C(O)C(NC)C2OC3(O)C(=O)CC(C)OC3OC2C1O (centres undefined) [Spectinomycin] | 104 | 98 | 97 (inactive) | 87 (inactive) |
| CCOc1ccccc1OCCNC(C)Cc1ccc(OC)c(S(N)(=O)=O)c1 (centres undefined) [Tamsulosin] | 98.8 | 96.7 | 97.8 (inactive) | 95.4 (inactive) |
| NC(Cc1ccc(O)c(O)c1)C(=O)O (centres undefined) [Levodopa] | 96.9 | 102 | 93.3 (inactive) | 96.9 (inactive) |
| CCOc1cc2ncc(C#N)c(Nc3ccc(F)c(Cl)c3)c2cc1NC(=O)/C=C/CN(C)C | 43.6 | 10 | 177 (active) | 84.6 (inactive) |
| Cc1nc2ccc(Oc3ccc(F)cc3)cc2c(=O)n1C[C@H]1CCCN(C(C)C)C1.Cl | 94.1 | 105 | 117 (inactive) | 102 (inactive) |
| CN(C(=O)CCCOc1ccc2[nH]c(=O)ccc2c1)C1CCCCC1 [Cilostamide] | 100.9 ± 0.88 | 109 ± 5 | 96.9 (inactive) | 98.1 (inactive) |
| CCN(CC)CCNC(=O)c1cc(S(C)(=O)=O)ccc1OC.Cl [Tiapride hydrochloride] | 111 | 107 | 96.7 (inactive) | 99.3 (inactive) |
| CC12CCC3c4ccc(O)cc4CCC3C1CCC2O (centres undefined) [Estradiol] | 94.6 | 93.8 | 97.6 (inactive) | 121 (inactive) |
| CC(C=CC=C(C)C=CC1=C(C)C(=O)CCC1(C)C)=CC=CC=C(C)C=CC=C(C)C=CC1=C(C)C(=O)CCC1(C)C [Canthaxanthin] | 102 ± 4.6 | 104 ± 3.5 | 90 (inactive) | 106 (inactive) |
| COCCOC(=O)C1=C(C)NC(C)=C(C(=O)OC(C)C)C1c1cccc([N+](=O)[O-])c1 (centres undefined) [Nimodipine] | 100 ± 2.9 | 106 ± 3.4 | 91.6 (inactive) | 104 (inactive) |
| CCCCCCCCCCCCCCC(=O)O [Pentadecanoic acid] | 99 | 92.6 | 105 (inactive) | 107 (inactive) |
| O=C1c2ccccc2-c2n[nH]c3cccc1c23 [JNK Inhibitor II] | 91.4 | 112 | 90.5 (inactive) | 144 (active) |
| CCCCCCCCC=CCCCCCCCC(=O)OCC(CO)OC(=O)CCCCCCCC=CCCCCCCCC (centres undefined) [1,2-Dioleoyl-glycerol (18:1)] | 100 | 104 | 95.2 (inactive) | 101 (inactive) |
| CN(C)C(=O)Nc1cccc(-c2ccc(N(C)C)cc2)c1 [3-(4'-(dimethylamino)-[1,1'-biphenyl]-3-yl)-1,1-dimethylurea] | 101 | 101 | 97.6 (inactive) | 87.2 (inactive) |
| CC(C)(C)c1ccc(S(=O)(=O)C=CC#N)cc1 | 50.3 | 92.1 | 98.3 (inactive) | 135 (inactive) |
| C[C@@H](c1nc(-c2ccc(C#N)cc2)cs1)[C@](O)(Cn1cncn1)c1ccc(F)cc1F | 83.5 | 95 | 111 (inactive) | 129 (inactive) |
| COc1cc(-c2oc3cc(O)ccc3c(=O)c2O)ccc1O [Geraldol] | 85.9 | 73.9 | 95.2 (inactive) | 99.4 (inactive) |
| C=C1CCC(O)CC1=CC=C1CCCC2(C)C1CCC2C(C)CCC(O)C(C)(C)O [24(R),25-Dihydroxyvitamin D3] | 105 | 98.9 | 101 (inactive) | 93.7 (inactive) |
| CC(C)NCC(O)COc1cccc2[nH]ccc12 (centres undefined) [Pindolol] | 98 ± 3.1 | 94.3 ± 2.5 | 98.8 (inactive) | 110 (inactive) |
